PriA SSB inh: inhibitors of Klebsiella pneumoniae PriA binding to SSB C-terminal tail, primary screen, biochemical, AlphaScreen | PriA–SSB C-terminal tail interaction (Klebsiella pneumoniae) | actives 0.6% (n = 430,000) | inhibition, % at 33 µM | AID 1272365, 2023 | AlphaScreen SSBct-PriA binding, biotinylated peptide; in the data active = inhibition mostly above about 37%, no sharp cut-off; inactive = mostly below about 20%;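 also: plate controls were negative control peptide for no effect and reference peptide for full effect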
Sa ugtP lethal: growth inhibition of ugtP-null S. aureus, primary screen, RN4220 ugtP deletion, OD600. growth inhibition, % (concentration not given with the values). actives 0.54% (n = 330,000). 16 h. AID 1259309, 2017; in the data active = growth inhibition above about 68%;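 also: plate controls were untreated wells for no effect and antibiotic for full effect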
Sa RN4220 lethal: growth inhibition of S. aureus RN4220, primary screen, OD600. 16 h. inhibition, % (test concentration not listed). actives 0.33% (n = 330,000). AID 1259311, 2017; in the data active = inhibition above about 85%;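 also: plate controls were untreated cells for no effect and reference antibiotic for full effect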
* hit, by the source's call; i = inactive; . = no result given; ! = not active in a repeat. In the library only some 1% were active in any assay of this set; here they are far more common.

SMILES	PriA SSB inh	Sa ugtP lethal	Sa RN4220 lethal
Nn1c(SCC(=O)Nc2ccc(F)cc2)nnc1-c1ccccn1	7	-11	7
O=C(Nc1ccc2c(c1)OCCO2)C1CN(C(=O)c2cnccn2)C1	-12	.	.
COC(=O)c1ccc(C(=O)NC(=S)Nc2nc3c(s2)CCc2ccccc2-3)cc1	-7	.	.
O=C(COc1ccccc1Cl)Nc1nnc(S(=O)(=O)N2CCCCCC2)s1	100*	21	3
O=C(Nc1ccccc1N1CCCC1)c1cc(S(=O)(=O)N2CCOCC2)ccc1Cl	1	2	4
S=c1[nH]nc(-c2ccccn2)n1N=Cc1ccco1	38	15	4
O=C(CCl)N(c1ccc(Cl)cc1)c1c[nH]c2ccccc12	-15	97*	90*
COc1ccc(N2CC(C(=O)NCc3cncc(-c4ccsc4)c3)CC2=O)cc1 (stereo not drawn)	-6	.	.
Cc1ccc(Cn2c(SCC(=O)Nc3ncn[nH]3)nc3ccccc3c2=O)cc1	90*	.	.
Cc1ccc(C=C2C(Cl)=C(Cl)C(Cl)=C2Cl)cc1	13	100*	97*
CCNCCC12CC3CC(CC(C3)C1)C2	5	.	.
COc1cnc(-c2ccccn2)nc1Oc1cccc(Cl)c1	7	-4	7
C[C@@H]1Cc2c(O)c(O)cc(O)c2C(=O)O1	-2	-2	1
O=C(O)COc1ccc(-c2nccc(-c3ccccn3)n2)cc1	-11	.	.
CCN1CCN(c2nc3ccc(OC(=O)COc4ccc(Cl)cc4Cl)cc3s2)CC1	-6	.	.
CN1c2ccsc2C(=NNC(=O)c2c(F)cccc2F)CS1(=O)=O	3	-2	4
COc1ccc(N(C(=O)c2ccccc2C)S(=O)(=O)c2cccs2)cc1	-11	84*	3
COc1ccccc1C1CC(=O)Oc2cc(C)c(Br)c(C)c21 (stereo not drawn)	-8	86*	-3
CC[n+]1c(/C=C/N(C)c2ccccc2)n(-c2ccccc2)c2ccc(-c3nc4ccccc4s3)cc21	14	101*	100*
O=C(NC[C@@H](c1ccsc1)N1CCc2ccccc2C1)c1ccc2ccccc2c1	0	.	.
COc1cccc(C(=O)NCCn2ncc3c(=O)n(Cc4ccccc4C)cnc32)c1OC	3	.	.
CN1CCN(c2oc(-c3ccccc3)nc2S(=O)(=O)c2ccc(Br)cc2)CC1	39*	2	-1
O=C(CSc1cccc2cccnc12)NN=Cc1ccncc1	4	1	1
COc1ccc(CCC(=O)NCCn2ccnc2C2CC2)cc1	7	.	.
COc1ccc(NS(=O)(=O)c2ccc(C)cc2)c([N+](=O)[O-])c1	27	7	13
SMILES	PriA SSB inh	Sa ugtP lethal	Sa RN4220 lethal
CCCCCn1c(=O)c(C(=O)Nc2cnccn2)c(O)c2ccccc21	-16	99*	74
Cc1ccc(OC(=O)CCN2C(=O)c3ccccc3C2=O)cc1C	-18	90*	5
COc1ccc(C=NNC(=O)c2cccc([N+](=O)[O-])c2)cc1OS(=O)(=O)c1ccccc1	-14	-10	0
O=S(=O)(O)c1cc(O)c2c(O)c(N=Nc3cc(Cl)ccc3O)c(S(=O)(=O)O)cc2c1	58*	8	0
Cc1nc(C)c(C(=O)NCc2cnn3c2CCCC3)s1	-15	.	.
CCCNC(=O)C(=O)NCCc1ccc2c(c1)CCCN2CCC	3	.	.
O=S(=O)(Cc1ccc(F)cc1)NCC(c1ccsc1)N1CCc2ccccc2C1 (stereo not drawn)	-15	.	.
COc1ccc(/C=C/C(=O)OCC(=O)NC2CCCC2)c(OC)c1	1	47	3
COC(=O)c1ccc(C(=O)NCCn2nc(C(F)(F)F)cc2C2CC2)cc1	-5	.	.
COc1ccc(CCC(=O)NCCn2ccnc2-c2ncccn2)cc1	96*	.	.
C#CCn1cc(C=NNc2nc3ccccc3[nH]2)c2ccccc21	44*	-18	-5
C[n+]1c2n(c3ccccc31)N=C(c1ccc(-c3ccccc3)cc1)CS2	6	101*	100*
CC1CN(Cc2ccc(C(=O)Nc3nc(-c4ccccn4)cs3)cc2)CC(C)O1 (stereo not drawn)	114*	.	.
O=C(Nc1ccc(-n2nncc2-c2ccco2)cc1)c1cc2ccccc2oc1=O	46*	-7	6
CN(N=Cc1cccc2cccnc12)c1ccc([N+](=O)[O-])cc1[N+](=O)[O-]	-12	.	.
C=CCCC1(C)NNc2nc(=O)c(C)nn21 (stereo not drawn)	98*	.	.
CCS(=O)(=O)N1CCN(c2ccc([N+](=O)[O-])c(NC(C)c3ccccc3)c2)CC1 (stereo not drawn)	-19	6	-4
NS(=O)(=O)c1ccc(NC(=O)CCCSc2ccc(NC(=O)C3CC3)nn2)cc1	-20	.	.
CS(=O)(=O)c1ccc(Nc2nc(C(=O)NCC3CCCO3)cs2)cc1 (stereo not drawn)	-7	.	.
COc1ccc(-n2nc([N+](=O)[O-])c(=NCCc3cccc(C)c3)n2O)cc1	3	31	18
COC(=O)c1cccc(NC(=S)Nc2ccccc2Cl)c1	-2	0	3
CC(CC(=O)Nc1nc(-c2ccccn2)cs1)NC(=O)c1ccccc1 (stereo not drawn)	75*	.	.
O=S1(=O)C=C(Sc2nc3ccccc3s2)c2ccccc21	3	91*	54
O=S(=O)(/C=C/c1ccccc1)Nc1cccc(-c2cnc3n2CCC3)c1	22	.	.
CCOc1ccc(C=NNC(=O)c2c(C)n(C)c3ccc(OC)cc23)cc1	-5	14	1
SMILES	PriA SSB inh	Sa ugtP lethal	Sa RN4220 lethal
CCOc1ccc(Nc2c(C#N)cnc3ccc(OCC)cc23)cc1	-1	.	.
Cn1cc(-c2ccco2)nc1CCNC(=O)Nc1ccccc1Cl	1	.	.
N#Cc1nc(-c2ccccc2F)oc1N1CCCCCC1	86*	.	.
O=[N+]([O-])c1ccccc1S(=O)(=O)NCCOc1ccc2c(c1)OCO2	22	.	.
Cc1nc2c(c(N3CCC(NC(=O)C4CCOC4)CC3)n1)CCCC2 (stereo not drawn)	-11	.	.
COC(=O)c1sc2cccc(F)c2c1S(=O)(=O)NCc1cccnc1	52*	.	.
COc1ncc(NS(=O)(=O)c2cccs2)cn1	-7	.	.
COc1ccc(OC)c(Nc2nc(CC(=O)Nc3ccc4c(c3)OCCO4)cs2)c1	33*	.	.
COc1ccc(NC(=O)C[C@H]2CCCCN2S(=O)(=O)c2ccc(F)cc2)cc1Cl	-13	.	.
COc1ccc(C[C@](C)(O)CNC(=O)CCSc2ccccc2)cc1	-5	.	.
O=[N+]([O-])c1ccccc1NC(=S)NN=Cc1ccc(O)c(O)c1	42*	-10	7
COc1ccc(NC(=O)Cc2csc(Nc3cccc(Cl)c3)n2)c(OC)c1	16*	.	.
COc1cc2nc(Nc3nc4c(C)cc(C)cc4s3)sc2cc1OC	-8	.	.
C=CCOC(=O)C1=C(C)NC(SC)=C(C#N)C1c1cccs1 (stereo not drawn)	-18	9	3
CCOc1ccccc1C(=O)N1CCC(c2nnc(C(C)C)o2)CC1	3	.	.
O=C(NCc1ccccc1-c1ccsc1)c1cc(-c2ccco2)[nH]n1	23	.	.
CCCN1CCCc2cc(CCNC(=O)CCc3ccc(OC)cc3)ccc21	66*	.	.
CCCC(=O)Nc1nc(C)c(-c2csc(Nc3cc(OC)ccc3OC)n2)s1	17	-4	-9
